The values that follow come from PubChem BioAssay (EPA / NIEHS).

Calls of active or inactive are those of the source. Rule for the calls: active = hit-call score of the fitted dose curve at least 0.9, where 1 is the maximum; inactive = score below 0.9.

Holding throughout (settings): mRNA level, 48 h; actives raise or lower the signal
Read-out in assay [1]: ATP-citrate lyase (ACLY), ACLY (gene 47)
Nature of the assay: LTEA_HepaRG_ACLY: Life Technologies and Expression Analysis (LTEA) Assay for ATP-citrate lyase (ACLY) using HepaRG (AID 2283466). The method, boiled down: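 HepaRG, 48 h exposure, 8-pt half-log dilutions (top 100 uM), 0.5% DMSO. Readout: ACLY mRNA, TaqMan qRT-PCR, housekeeping-normalized (ACTB/GAPDH/POLR2A). Bidirectional curve fit vs DMSO.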

Read-out in assay [2]: Alkaline Phosphatase, Placental (ALPP) gene, ALPP (gene 250)
Nature of the assay: LTEA_HepaRG_ALPP: Life Technologies and Expression Analysis (LTEA) Assay for Alkaline Phosphatase, Placental (ALPP) gene using HepaRG (AID 2283468). The method, boiled down:
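Using human liver HepaRG cells, chemicals are tested in duplicate over 48 h at half-log concentrations topping at 100 uM; phenobarbital 1 mM serves as induction control. ALPP mRNA change by qRT-PCR, bidirectional fit against vehicle.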

Read-out in assay [3]: Bcl-2 (BAD) gene, BAD (gene 572)
Nature of the assay: LTEA_HepaRG_BAD: Life Technologies and Expression Analysis (LTEA) Assay for Bcl-2 (BAD) gene using HepaRG (AID 2283469). An outline of the steps: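 BAD transcript change, measured by qRT-PCR against three housekeeping genes and fitted in both directions relative to 0.5% DMSO, after 48 h chemical treatment of human HepaRG liver cells at concentrations up to 100 uM.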

Read-out in assay [4]: Bcl-2 (BAX) gene, BAX (gene 581)
Nature of the assay: LTEA_HepaRG_BAX: Life Technologies and Expression Analysis (LTEA) Assay for Bcl-2 (BAX) gene using HepaRG (AID 2283470). The method, boiled down:
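Differentiated human HepaRG cells, plated 48 h then switched to serum-free induction medium, were exposed 48 h to 8 half-log concentrations up to 100 uM in 0.5% DMSO; BAX mRNA measured by qRT-PCR, normalized to ACTB, GAPDH, POLR2A.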

Read-out in assay [5]: adenosine kinase (ADK) gene, ADK (gene 132)
Briefly: LTEA_HepaRG_ADK: Life Technologies and Expression Analysis (LTEA) Assay for adenosine kinase (ADK) gene using HepaRG (AID 2283471). An outline of the steps:
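Following 48 h exposure of HepaRG cells in 0.5% DMSO (top concentration 100 uM, duplicate wells), ADK mRNA induction or suppression was measured by qRT-PCR, normalised to ACTB/GAPDH/POLR2A, and fitted bidirectionally relative to vehicle.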

Read-out in assay [6]: Alpha-fetoprotein (AFP) gene, AFP (gene 174)
Briefly: LTEA_HepaRG_AFP: Life Technologies and Expression Analysis (LTEA) Assay for Alpha-fetoprotein (AFP) gene using HepaRG (AID 2283472). An outline of the steps: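 Human HepaRG cells plated 48 h, then switched to serum-free induction medium and exposed in duplicate for 48 h to 8-point half-log series from 100 uM in 0.5% DMSO. AFP mRNA by qRT-PCR, normalized to ACTB, GAPDH, POLR2A; bidirectional fit versus DMSO.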

Read-out in assay [7]: BCL2L11 (gene 10018)
Nature of the assay: LTEA_HepaRG_BCL2L11: Life Technologies and Expression Analysis (LTEA) Assay for Bcl-2 (BCL2L11) gene using HepaRG (AID 2283473). The method, boiled down: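 Human hepatic HepaRG cultures are treated 48 h with test chemicals (maximum 100 uM, 0.5% DMSO vehicle). Expression of BCL2L11 is measured by qRT-PCR against ACTB, GAPDH and POLR2A, with activity in either direction scored relative to vehicle.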

Read-out in assay [8]: Apolipoprotein A-V (APOA5) gene, APOA5 (gene 116519)
Briefly: LTEA_HepaRG_APOA5: Life Technologies and Expression Analysis (LTEA) Assay for Apolipoprotein A-V (APOA5) gene using HepaRG (AID 2283474). The method, boiled down:
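Concentration-response of APOA5 expression in HepaRG: eight half-log doses to 100 uM, 48 h, qRT-PCR normalized to ACTB/GAPDH/POLR2A, bidirectional fitting with 0.5% DMSO as baseline.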

Read-out in assay [9]: Apoptosis regulator Bcl-2 (Homo sapiens) (UniProt P10415)
Briefly: LTEA_HepaRG_BCL2: Life Technologies and Expression Analysis (LTEA) Assay for Bcl-2 gene using HepaRG (AID 2283475). The method, boiled down: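 Differentiated HepaRG cells in serum-free induction medium were exposed for 48 h to eight half-log concentrations up to 100 uM in 0.5% DMSO, in duplicate. BCL2 mRNA was quantified by TaqMan qRT-PCR normalised to ACTB, GAPDH and POLR2A, with bidirectional fitting versus DMSO.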

Read-out in assay [10]: Peroxisomal acyl-coenzyme A oxidase 1 (ACOX1) gene, ACOX1 (gene 51)
Nature of the assay: LTEA_HepaRG_ACOX1: Life Technologies and Expression Analysis (LTEA) Assay for Peroxisomal acyl-coenzyme A oxidase 1 (ACOX1) gene using HepaRG (AID 2283467). An outline of the steps: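 Measured by qRT-PCR against three housekeeping genes: ACOX1 transcript change in human HepaRG cells after 48 h dosing. Concentrations ran up to 100 uM in half-log steps. Curves were fitted bidirectionally relative to 0.5% DMSO.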

Usually AC50 stands for the concentration at which the activity in the assay is half-maximal.

Apoptosis regulator Bcl-2 (Homo sapiens), sequence (P10415 whole entry, looked up): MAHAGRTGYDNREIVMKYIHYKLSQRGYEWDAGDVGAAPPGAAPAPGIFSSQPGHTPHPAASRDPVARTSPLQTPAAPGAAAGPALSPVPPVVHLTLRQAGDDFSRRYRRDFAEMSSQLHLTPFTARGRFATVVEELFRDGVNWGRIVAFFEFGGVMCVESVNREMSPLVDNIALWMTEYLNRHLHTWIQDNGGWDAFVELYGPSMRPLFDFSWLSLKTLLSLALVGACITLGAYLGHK

Turning to `CCNc1cccc(C)c1`, the result in assay [1], in assay [2], in assay [3], in [4], in [5] and in assay [6] was inactive. For the same compound, the result in assay [7], in assay [8] and in [9] was inactive.
`Cc1cccc(Nc2cc(Cl)nc(SCC(=O)O)n2)c1C`: the result in [1], in assay [2], in assay [3], in [4], in assay [5] and in assay [6] was inactive. The result in assay [7], in assay [8] and in assay [9] was inactive.
Take `COc1cc(S(=O)(=O)O)c(C)cc1N=Nc1c(O)ccc2cc(S(=O)(=O)O)ccc12`: the result in assay [1], in [2], in [3], in assay [4], in [5] and in assay [6] was inactive. Also, the compound was classed as inactive in [7] and in assay [9].
`Cc1nc(-c2ccc3c(c2)CCN(CCC2CCC(NC(=O)/C=C/c4ccc(F)cc4)CC2)CC3)no1` (stereo not given): the compound was classed as inactive in assay [1], in assay [2], in assay [3], in [4], in [5] and in assay [6]. Also, the call in assay [7], in [8] and in assay [9] was inactive.
Consider `O=C(N[C@@H](Cc1ccccc1)[C@@H](O)C(=O)N1C[C@@H](O)[C@@H](O)C1)c1cc2cc(Cl)ccc2[nH]1`, for which, in [1], the AC50 was 50 µM (active). For the same compound, the call in [2], in assay [3], in assay [4], in assay [5], in assay [6] and in [7] was inactive. The result in assay [8] and in assay [9] was inactive.
For `COC(=O)c1ccc(O)cc1`, the result in assay [1], in assay [2], in assay [3], in assay [4], in [5] and in assay [6] was inactive. Further, the result in [7], in [8] and in [9] was inactive.
As for `CCCCCCC(=O)OCC`, the outcome in assay [1], in assay [2], in [3], in assay [4], in [5] and in assay [6] was inactive. Further, the compound was called inactive in assay [7], in [8] and in assay [9].
For the compound `NCCO`, the result in assay [1], in [2], in assay [3], in [4], in assay [5] and in [6] was inactive. The compound was classed as inactive in assay [7], in assay [8] and in assay [9].
On to `O=C(OCCCCCOC(=O)c1ccccc1)c1ccccc1`, for which the half-maximal activity concentration (AC50) in assay [1] is 50 µM (active); in assay [2], 1.46 µM (active); in assay [3], 1.95 µM (active); in assay [4] it was 1.78 µM (active); in [5] it was 1.57 µM (active); in assay [6] it was 0.77 µM (active). Moreover, the AC50 in assay [7] is 2.45 µM (active); in assay [8], 3.02 µM (active); in assay [9], 1.67 µM (active).
As to `Nc1ccccc1N`, the result in assay [2], in [3] and in assay [9] was inactive. Further, the concentration at half-maximal activity (AC50) in [4] was 40.6 µM (active); in [5] it was 85.7 µM (active); in assay [6] it was 72 µM (active); in assay [7], 50 µM (active); in assay [8] it was 58.2 µM (active).
Regarding `C[Si]1(C)O[Si](C)(C)O[Si](C)(C)O[Si](C)(C)O1`, the call in [10], in assay [2], in [3], in assay [4], in assay [5] and in [6] was inactive. Moreover, the compound was called inactive in assay [7], in assay [8] and in assay [9].
For the compound `Cc1ccc(C)c(C)c1`, the outcome in assay [1], in assay [2], in [3], in assay [4], in assay [5] and in [6] was inactive. For the same compound, the compound was called inactive in [7], in [8] and in [9].
Turning to `O=c1c(O)c(-c2ccc(O)c(O)c2)oc2cc(O)cc(O)c12`, the result in assay [1], in [2], in assay [3], in assay [4], in [5] and in assay [7] was inactive. The call in [8] and in [9] was inactive. For the same compound, the AC50 in assay [6] was 79 µM (active).
Regarding `CC1(C)CC(N=C=O)CC(C)(CN=C=O)C1` (stereo not given), the outcome in [1], in [2], in [3], in [4], in assay [5] and in assay [6] was inactive. Also, the compound was called inactive in assay [7], in [8] and in [9].
Take `O=C(O)Cc1ccccc1Nc1c(Cl)cccc1Cl`: the outcome in assay [1], in [2], in [3], in assay [4], in assay [5] and in assay [7] was inactive. The compound was called inactive in assay [8] and in assay [9]. The AC50 in assay [6] is 19.7 µM (active).
Regarding `CC(=O)C(C)=CC1C(C)=CCCC1(C)C` (stereo not given), the call in assay [1], in assay [2], in [3], in [4], in [5] and in [6] was inactive. Also, the outcome in assay [7], in assay [8] and in assay [9] was inactive.
With `C[C@]12C=CC(=O)C=C1CC[C@@H]1[C@@H]2C(=O)C[C@@]2(C)[C@H]1CC[C@]2(O)C(=O)CO`, the compound was called inactive in assay [1], in assay [2], in assay [3], in [4], in [5] and in assay [6]. Moreover, the call in [7], in assay [8] and in assay [9] was inactive.
For `CC(=O)OC/C=C(\C)CCC=C(C)C`, the call in assay [1], in assay [2], in assay [3], in assay [4], in assay [5] and in [6] was inactive. In addition, the outcome in assay [7], in [8] and in assay [9] was inactive.
For the compound `Cc1ccc(N(C)C)cc1`, the call in [1], in [2], in assay [3], in [4], in assay [5] and in assay [6] was inactive. Also, the compound was called inactive in assay [7], in assay [8] and in [9].
For `CN[C@H]1CC[C@@H](c2ccc(Cl)c(Cl)c2)c2ccc(S(N)(=O)=O)cc21`, the half-maximal activity concentration (AC50) is 63.6 µM (active) in assay [1], 5.79 µM (active) in assay [2], 82.6 µM (active) in [4] and 23.8 µM (active) in assay [6]. Besides, the outcome in assay [3], in [5], in [7], in assay [8] and in [9] was inactive.
`CN1CCCC1=O`: the call in assay [1], in assay [2], in assay [3], in assay [4], in [5] and in assay [6] was inactive. Also, the compound was classed as inactive in [7], in assay [8] and in assay [9].
On to `CCCCCCCCCCCCCO`, for which the call in assay [1], in [2], in [3], in [4], in assay [5] and in assay [6] was inactive. Besides, the compound was classed as inactive in assay [7], in assay [8] and in [9].
For `CC(=O)OCCOCCOCCOC(C)=O`, the compound was classed as inactive in assay [1], in assay [2], in assay [3], in assay [4], in [5] and in assay [6]. Moreover, the result in [7], in [8] and in [9] was inactive.
